From PubChem BioAssay (NCI)
Values joined by “and” are separate entries in the source; they are usually repeats but may differ in a detail not shown here. Equal entries are not always repeated. This is part of a sample that, as a whole, favours compounds with a hit. Of some 79,000 tested, about 15% had one in any assay. A structure can be active in one record and inactive in another. Active and inactive are the calls of the source. Cut-off read from the data, not from the text of the source: active = growth inhibition above about 70%; inactive = the rest.

Experiments:
[1] = NCI Yeast Anticancer Drug Screen. Data for the rad50 strain (AID 155);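 note: 0% = growth of vehicle-only cultures of the same strain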; settings: S. cerevisiae rad50 strain growth inhibition, stronger effect = higher value
In short: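 Growth of the mutant yeast was measured after compound exposure and referenced to vehicle-treated cultures.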

[2] = NCI Yeast Anticancer Drug Screen. Data for the mec2-1 strain (AID 157); settings: S. cerevisiae mec2-1 strain, stronger effect = higher value
In short: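 Each compound was tested on mec2-1 yeast, a strain altered in DNA damage repair or cell cycle control. Growth inhibition is reported relative to vehicle.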

[3] = NCI Yeast Anticancer Drug Screen. Data for the sgs1 mgt1 strain (AID 161);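 note: 0% = growth of cultures given vehicle only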; settings: S. cerevisiae sgs1 mgt1 strain, stronger effect = higher value
In short: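 Read-out: growth inhibition vs vehicle controls. Cells: mutant yeast strain deficient in DNA damage repair.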

[4] = NCI Yeast Anticancer Drug Screen. Data for the cln2 rad14 strain (AID 165);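 note: 0% = growth equal to vehicle treated cultures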; settings: S. cerevisiae cln2 rad14 strain, stronger effect = higher value
In short: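 Test compounds were added to cln2 rad14 yeast cultures; inhibition of growth was then determined by comparison with vehicle treatment.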

[5] = NCI Yeast Anticancer Drug Screen. Data for the bub3 strain (AID 167); settings: S. cerevisiae bub3 mutant strain, stronger effect = higher value
In short: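 Whole-cell yeast assay. The mutant strain was incubated with compounds, and growth inhibition was determined by comparison with vehicle-treated cells.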

[6] = NCI Yeast Anticancer Drug Screen. Data for the mlh1 rad18 strain (AID 175); settings: S. cerevisiae mlh1 rad18 strain growth inhibition, stronger effect = higher value
In short: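 Inhibition values reflect reduced growth of mutant yeast versus vehicle-treated controls following compound exposure; the mutations affect DNA damage repair.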

[7] = at 5.0 µM (retest, dose inferred, filed as 0.5)
[8] = at 50.0 µM (retest, dose inferred, filed as 5.0)

Measured: growth inhibition

CCOC(=O)C(C(=O)c1ccccc1)C(=O)c1ccccc1
-0.95% (inactive) and 90.5% (active): [5]; at 50.0 µM
inactive: [1]; [7] 29% | [2]; [7] 29% | [3]; [7] 37% | [4]; [7] 34% | [4]; [8] 56% | [5]; [7] 35% | [6]; [7] 35%
-4.65% (inactive) and 92% (active): [3]; at 50.0 µM
-14.4% (inactive) and 91.2% (active): [2]; at 50.0 µM
active: [1]; [8] 85% | [2]; [8] 93% | [3]; [8] 82% | [5]; [8] 92% | [6]; [8] 97%
-21.1% (inactive) and 90.6% (active): [4]; at 50.0 µM
-22% (inactive) and 90.8% (active): [6]; at 50.0 µM
-24.3% (inactive) and 90.8% (active): [1]; at 50.0 µM

Cc1c2cc[n+](C)cc2c(C)c2c1[nH]c1ccccc12
inactive: [1]; [7] 28% | [1]; [8] 68% | [1]; at 50.0 µM 27.5% and 40.4% | [2]; [7] 18% | [2]; [8] 22% | [2]; at 50.0 µM 29.2% and -21.1% | [3]; [7] 28% | [3]; [8] 36% | [4]; [7] 27% | [4]; [8] 32% | [4]; at 50.0 µM 23.8% and 2.8% | [5]; [7] 12% | [5]; [8] 31% | [5]; at 50.0 µM 62.8% and -38.5% | [6]; [7] 16% | [6]; [8] 39% | [6]; at 50.0 µM 54.5% and 26.9%
75.7% (active) and -25% (inactive): [3]; at 50.0 µM

CC(NC(=O)/C(C#N)=C/c1ccc2[nH]ccc2c1)c1ccccc1 (centres undefined)
active: [1]; [8] 94% | [1]; at 50.0 µM 86.2% | [2]; [8] 95% | [2]; at 50.0 µM 90% | [3]; [8] 93% | [3]; at 50.0 µM 88.8% | [4]; [8] 91% | [4]; at 50.0 µM 86.5% | [5]; [8] 94% | [5]; at 50.0 µM 86.2% | [6]; [8] 96% | [6]; at 50.0 µM 86.3%
inactive: [1]; [7] 0% | [2]; [7] 1% | [3]; [7] 16% | [4]; [7] 7% | [5]; [7] 3% | [6]; [7] -5%

NNc1ccc2ccccc2c1
90.2% (active) and 29.1% (inactive): [4]; at 50.0 µM
91.2% (active) and 21.1% (inactive): [5]; at 50.0 µM
95.5% (active) and 26.1% (inactive): [3]; at 50.0 µM
active: [1]; [8] 86% | [5]; [8] 77% | [6]; [8] 91%
85.6% (active) and 2.95% (inactive): [2]; at 50.0 µM
97.2% (active) and 22.5% (inactive): [1]; at 50.0 µM
97.2% (active) and 25.7% (inactive): [6]; at 50.0 µM
inactive: [1]; [7] 28% | [2]; [7] 4% | [2]; [8] 56% | [3]; [7] 13% | [3]; [8] 57% | [4]; [7] 16% | [4]; [8] 30% | [5]; [7] 16% | [6]; [7] 33%

CCCCCCCCCCCCCCCC[N+](C)(C)c1nc(Cl)nc(Cl)n1
active: [1]; [7] 99% | [1]; [8] 99% | [1]; at 50.0 µM 99.3% | [2]; [7] 100% | [2]; [8] 100% | [2]; at 50.0 µM 98.1% | [3]; [7] 100% | [3]; [8] 100% | [3]; at 50.0 µM 99.2% | [4]; [7] 98% | [4]; [8] 99% | [4]; at 50.0 µM 95.5% | [5]; [7] 99% | [5]; [8] 99% | [5]; at 50.0 µM 99.3% | [6]; [7] 99% | [6]; [8] 99% | [6]; at 50.0 µM 95.8%

CC(=O)[O-].[O-]c1c(Cl)cc(Cl)cc1/C=N/Nc1ccccn1.[Zn+2]
active: [1]; [8] 93% | [1]; at 50.0 µM 96.5% | [2]; [8] 96% | [2]; at 50.0 µM 87.8% | [3]; [8] 96% | [3]; at 50.0 µM 98.1% | [4]; [8] 93% | [4]; at 50.0 µM 95.5% | [5]; [8] 96% | [6]; [8] 93% | [6]; at 50.0 µM 97%
inactive: [1]; [7] 5% | [2]; [7] 16% | [3]; [7] 4% | [4]; [7] -1% | [5]; [7] -4% | [5]; at 50.0 µM 37.2% | [6]; [7] 3%

O=[N+]([O-])C(/C=C(\Cl)[N+](=O)[O-])=C(Nc1ccccc1)Nc1ccccc1
active: [1]; [8] 98% | [1]; at 50.0 µM 86.8% | [2]; [8] 99% | [2]; at 50.0 µM 88.2% | [3]; [8] 98% | [3]; at 50.0 µM 86.8% | [4]; [8] 98% | [4]; at 50.0 µM 82.8% | [5]; [8] 99% | [5]; at 50.0 µM 85.8% | [6]; [8] 99% | [6]; at 50.0 µM 80.3%
inactive: [1]; [7] -23% | [2]; [7] -7% | [3]; [7] -16% | [4]; [7] 1% | [5]; [7] -33% | [6]; [7] 27%

CSCCC(NS(=O)(=O)Cc1ccccc1)C(=O)NNc1ccccc1 (centres undefined)
72% (active) and 51.2% (inactive): [1]; at 50.0 µM
inactive: [1]; [7] -4% and 18% | [2]; [7] 0% and 2% | [2]; [8] 30% and 34% | [2]; at 50.0 µM 30.7% and 41.2% | [3]; [7] -12% and 10% | [3]; [8] 65% and 58% | [3]; at 50.0 µM 55.9% and 63.3% | [4]; [7] 14% and 5% | [4]; [8] 44% and 60% | [4]; at 50.0 µM 56.4% and 40.1% | [5]; [7] 2% and 16% | [6]; [7] 33% and 18%
44% (inactive) and 71% (active): [1]; [8]
42% (inactive) and 93% (active): [5]; [8]
active: [6]; at 50.0 µM 76.9% and 76.8%
46.6% (inactive) and 73.8% (active): [5]; at 50.0 µM
79% (active) and 65% (inactive): [6]; [8]
